Shown are actives, neighbours in structure and some others; about 4.6% of the full set was active somewhere.
D1 ag – agonists of human D1 dopamine receptor; HEK293 T-REx D1 cells, calcium flux, agonist mode; activation, % at 2 µM; actives 1% (n = 360,000); AID 504660; further: 0% is about no effect
Target sequence (P21728 whole entry, looked up): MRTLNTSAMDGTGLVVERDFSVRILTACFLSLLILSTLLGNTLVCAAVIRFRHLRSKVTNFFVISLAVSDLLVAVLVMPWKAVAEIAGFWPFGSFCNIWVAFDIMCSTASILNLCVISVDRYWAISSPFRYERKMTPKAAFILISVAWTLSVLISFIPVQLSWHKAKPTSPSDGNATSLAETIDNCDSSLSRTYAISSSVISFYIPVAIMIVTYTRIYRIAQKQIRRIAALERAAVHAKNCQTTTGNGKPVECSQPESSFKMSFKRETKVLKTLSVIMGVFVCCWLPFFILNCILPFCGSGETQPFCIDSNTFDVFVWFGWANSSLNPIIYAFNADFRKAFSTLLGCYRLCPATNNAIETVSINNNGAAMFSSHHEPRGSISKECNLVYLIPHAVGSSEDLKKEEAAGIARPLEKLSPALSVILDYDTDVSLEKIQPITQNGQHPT
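Inducible HEK293 T-REx D1 cells, force-coupled to calcium signalling, were plated at 4000 cells/well with tetracycline and held overnight at 30 C. After no-wash calcium dye loading, compound-evoked calcium rise over 180 s flagged agonists.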
TRHR ag – agonists of human TRH receptor. P34981. TRHR cells, calcium flux fluo-8, FDSS agonist mode. activation, % at 2 µM. actives 0.18% (n = 360,000). AID 493084; further: 0% is about no effect
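TRHR-expressing cells, plated overnight in medium with 10% serum, were loaded with fluo-8 calcium dye at room temperature. After a 10 s baseline, library compound was pin-added and calcium release was recorded kinetically (ex 480/em 530) as agonist response.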
TRHR enhancer – allosteric enhancers of human TRH receptor; TRHR cells, fluo-8 calcium fluorescence, EC20 TRH enhancement; enhancement, % at 2 µM; actives 0.66% (n = 360,000); in the data active means enhancement above about 30%; further: 0% is about no effect
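Enhancer read-out: after compound pinning and an initial kinetic agonist-mode read, an EC20 of TRH (10 nM final) was injected and fluo-8 calcium signal (Ex 480/Em 530) followed at 1 s/cycle for 100 cycles in TRHR-expressing cells.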
D1 antag – human D1 dopamine receptor antagonism; HEK293 TREx D1 cells, calcium flux, dopamine EC80; stronger effect = lower value; actives 3.2% (n = 360,000); activity change, negative = inhibition, % at 10 µM; AID 504652; in the data active means activity change below about -30%; further: on the % scale 0 is the no-effect control and ±100 the full control effect
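Calcium flux readout: force-coupled, inducible Hek293 Trex D1 line, cells induced overnight at 30 C with tetracycline, dye-loaded 30–90 min at RT. Antagonism scored against EC80 dopamine challenge given 180 s after compound.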
D1 PAM – enhances dopamine response at the human D1 receptor | P21728 | HEK293 TREx D1 cells, calcium flux, dopamine EC20 potentiation | potentiation, % at 10 µM | actives 0.036% (n = 360,000); in the data active means potentiation above about 30%; further: 0% is about no effect
Numbers without * were called inactive; . = no result shown. Unless noted, no stated cut-off is given here; in the data, active means activation above about 30%; inactive means the rest.

SMILES | D1 ag | TRHR ag | TRHR enhancer | D1 antag | D1 PAM
COCC(=O)O[C@]1(CCN(C)CCCc2nc3ccccc3[nH]2)CCc2cc(F)ccc2[C@@H]1C(C)C | 66.8* | 2.9 | -3.6 | -22.7 | -10.0
N#C/C(=C\c1ccc(Sc2ccccc2)o1)c1nc2ccccc2[nH]1 | 22.9 | 2.8 | -0.3 | 11.0 | -6.2
O=C(Cn1c(=O)nc(-c2ccccc2)c2ccccc21)NCc1ccccc1Cl | 9.6 | -0.6 | -4.8 | 8.2 | -1.5
COc1ccccc1NC(=O)Cn1c(=O)n(-c2ccc(C)cc2)c(=O)c2c1cnn2C | 0.6 | -0.1 | 5.8 | 4.5 | 0.7
O=C(Cn1ncc2c(Cl)cccc21)NCc1cccc(Br)c1 | 9.4 | -0.9 | -3.8 | -30.2* | -4.8
Cc1cc(/C=N/NC(=O)c2cccs2)c(C)n1-c1ccccc1 | 1.2 | -0.2 | -3.3 | -39.0* | -3.1
COc1ccccc1NC(=O)C1CCN(S(=O)(=O)c2cccs2)CC1 | 2.7 | 0.6 | -4.7 | -16.7 | -3.2
COc1ccc(-n2c(SCC(=O)NCc3ccccc3)nc3c([nH]c4ccccc43)c2=O)cc1 | 4.0 | -0.4 | -1.0 | 0.0 | -3.4
CCOc1ncccc1C(=O)OCC(=O)Nc1ccc(C)c(S(=O)(=O)N(C)C)c1 | 8.2 | -0.5 | 36.1* | -1.4 | -3.4
Cc1ccccc1CS(=O)(=O)c1nnc([C@H](Cc2ccccc2)NC(=O)OC(C)(C)C)o1 | 20.0 | -0.7 | 2.8 | -37.6* | -10.8
CCOC(=O)C1(CC2CC2)CCN(Cc2cn[nH]c2-c2ccccc2)CC1 | 3.5 | 2.2 | -6.6 | 6.7 | -3.9
Cc1ccc(-c2cc(C(F)(F)F)n3nc(C(=O)Nc4sc5c(c4C#N)CCC(C)C5)cc3n2)cc1 (stereo unspecified) | -0.5 | 1.6 | 1.7 | -37.3* | -6.0
CC(C)Cn1c(CN2C(=O)c3ccccc3C2=O)nc2ccccc2c1=O | 0.5 | 0.3 | 30.0* | -1.8 | -2.3
COc1cc(NC(=O)C(CCSC)NS(=O)(=O)c2ccc3c(c2)oc(=O)n3C)cc(OC)c1 (stereo unspecified) | -1.3 | 0.2 | 1.3 | 0.5 | -0.9
COc1ccc(S(=O)(=O)N(CC(=O)NCCSc2ccc(C)cc2)c2ccc(C)cc2)cc1 | 55.9* | 2.6 | 3.9 | -19.2 | 2.4
c1ccc(CCCCN2C(Nc3ccccc3)=NC[C@@H]2Cc2ccccc2)cc1 | 44.9* | 0.3 | 0.5 | 8.7 | -10.2
COc1ccccc1C1CC(=O)N(c2cccc(C(F)(F)F)c2)C2=C1C(=O)OC2 (stereo unspecified) | 1.6 | 9.5 | -8.9 | -0.5 | -3.3
CC(=O)N1CCCc2cc(S(=O)(=O)NCCC3=CCCCC3)ccc21 | 13.0 | -0.6 | -5.2 | -30.3* | -7.2
CCC1(c2ccc(F)cc2)NC(=O)N(CC(=O)c2cc(C)n(C3CC3)c2C)C1=O (stereo unspecified) | 41.3* | 8.3 | -6.6 | -2.8 | -1.8
COc1ccc(N(Cc2ccccc2)C(=O)CSc2nnc(Cn3nnc4ccccc43)o2)cc1 | 4.4 | 1.3 | 16.8 | 10.5 | 3.2
Cc1cc(Nc2ccccc2)nc(-c2ccccc2O)n1 | 3.7 | 0.4 | 6.3 | -44.9* | -3.1
O=C(NCc1cccnc1)C1CCN(S(=O)(=O)c2cccs2)CC1 | 1.3 | 1.1 | -1.4 | 8.7 | -4.8
O=C(NCCSCc1ccc(Cl)cc1Cl)c1ccc(CN2CCOCC2)cc1 | 13.7 | 0.3 | -1.4 | -30.6* | -2.8
O=C(CSc1nc(=O)[nH]c2c1CCC2)NCc1ccccc1Cl | -3.3 | 0.4 | 4.3 | . | -2.6
COc1ccc(-c2cc(OC(=O)c3ccc(Cl)cc3)c3c(C)oc(C)c3c(=O)c2)cc1 | 0.9 | 1.7 | -9.0 | 6.5 | 2.7
COc1cccc(NC(=O)Cn2nc(N3CCN(c4ccccc4)CC3)ccc2=O)c1 | 0.9 | -0.1 | 0.5 | 36.3 | -2.5
COc1ccc(CCNC(=O)C(=O)NCC(c2cccs2)S(=O)(=O)c2ccc(F)cc2)cc1 (stereo unspecified) | 15.9 | 0.4 | -4.3 | . | -0.8
CCC1(c2ccc(F)cc2)NC(=O)N(CC(=O)NC2CC2)C1=O (stereo unspecified) | 0.9 | 0.2 | 19.8 | 13.4 | -4.6
O=C(COc1ccc2ccc(=O)oc2c1)N1CC[C@@]2(O)CCCC[C@H]2C1 | 0.4 | 0.1 | -3.2 | -49.1* | -9.6
